Inconclusive results are not listed. The source made the active and inactive calls. Unless noted, the call rests on the fitted dose curve; in most records, active means well fitted curve in the direction sought with a large enough effect; inconclusive means small, poorly fitted or top-dose-only effect, or another doubt; inactive means no such curve, though single readings can be large; an effect the other way counts as inactive or inconclusive.
Columns and labels:
[1] = target: Lysosomal acid glucosylceramidase (Homo sapiens) (UniProt P04062); experiment: Glucocerebrosidase-p2 (AID 348; in the data active means potency below about 10 µM; further: potency means the concentration at half of the fitted maximal effect); conditions: purified GBA, blue fluorogenic substrate, 40 min
How it was run: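 Compounds titrated from 0.6 nM upwards against 0.2 nM enzyme in pH 5.9 citric acid/KH2PO4, taurocholate, tween-20; blue fluorogenic substrate 80 uM, 40 min room temperature, stopped and read Ex 365/Em 440 for AC50.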

[2] = AP1 Signaling Pathway (AID 357; active means well fitted curve in either direction with a large enough effect, not every such curve was filed as active; further: on the % scale 0 is the no-effect control and ±100 the full control effect); conditions: ME-180 AP-1-bla reporter, EGF-induced, beta-lactamase ratio, 5 h; at 7.69 µM (top of the series) unless noted
How it was run: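 AP-1-bla ME-180 cells with beta-lactamase reporter under AP-1 response element, stimulated with EC50 EGF; compounds titrated, 5 hours at 37 degrees Celsius. CCF4 read at 460/530 nm ratio; positive and negative modulators judged by AC50.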

[3] = NFAT Signaling Pathway (AID 444; active means well fitted curve in either direction with a large enough effect, not every such curve was filed as active;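 further: carbachol stimulus at about its EC50 of 1 µM final; on the % scale 0 is the no-effect control and ±100 the full control effect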); conditions: Jurkat NFAT-bla M1, carbachol, beta-lactamase ratio, 5 h; at 7.69 µM (top of the series) unless noted
How it was run: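 Jurkat cells with NFAT-driven β-lactamase reporter and co-expressed M1 receptor, stimulated with carbachol (final 1 uM, ~EC50), compound titration, 5 h at 37 °C. CCF4 loaded 1 h at RT; 460/530 nm ratio gave %activity and AC50.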

[4] = Stat Signaling Pathway (AID 446; active means well fitted curve in either direction with a large enough effect, not every such curve was filed as active;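 further: ME-180 cervical cancer cells given 40 pM IL-6 alongside compound; SIE-controlled beta-lactamase reporter measured as 460/530 nm FRET emission ratio; on the % scale 0 is the no-effect control and ±100 the full control effect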); conditions: ME-180 SIE beta-lactamase reporter, IL-6 stimulated, 5 h; at 7.69 µM (top of the series) unless noted
How it was run: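 ME-180 SIE-bla cells; overnight plating; cpd + IL-6 40 pM, 5 h, 37 C; LiveBLAzer 2.5 h RT; 460/530 nm emission ratio. Normalized to 300 pM IL-6 and 125 nM JAK inhibitor controls.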

[5] = target: Glucocorticoid receptor (Homo sapiens) (UniProt P04150); experiment: GR-GFP Redistribution (AID 450;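 active means compounds whose dose series gives a full or clear partial fitted curve of increased nuclear translocation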; further: potency means the concentration at half of the fitted maximal effect); conditions: U2OS GR-GFP nuclear translocation, laser cytometry, 2 h
[6] = target: Glucocorticoid receptor (Homo sapiens) (UniProt P04150); experiment: GR-EFC Redistribution (AID 451; calls by dose curve; further: potency means the concentration at half of the fitted maximal effect); conditions: CHO-K1 GR-EFC translocation, beta-gal luminescence, 2 h
How it was run: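 CHO-K1 cells expressing nuclear EA and GR-ED fragments of b-gal; compounds titrated up to 46 uM final, 2 h at 37 C. GR nuclear translocation read as complemented b-gal luminescence after 1 h RT detection.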

[7] = target: Mitogen-activated protein kinase 10 (Mus musculus) (UniProt Q61831); experiment: JNK3 AlphaScreen Assay (AID 530; active means well fitted curve in either direction with a large enough effect, not every such curve was filed as active;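 further: kinase came from lysate of stimulated human HepG2 cells; signal reports phosphorylation of biotinylated GST-cJun 1-79 at Ser73 with 10 µM ATP; on the % scale 0 is the no-effect control and ±100 the full control effect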); conditions: JNK3 lysate, c-Jun phosphorylation; series mostly up to 57.1 µM
How it was run: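 Pre-activated (IL-1β/TNFα) JNK3 in HepG2 lysates phosphorylates biotin-GST-cJun(1-79), 10 uM ATP; anti-phospho-cJun(Ser73) AlphaScreen read at room temperature, pH 7.6 Tris buffer. Compounds pre-incubated 15 min as titrations.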

[8] = target: 3',5'-cyclic-AMP phosphodiesterase 4B (Homo sapiens) (UniProt Q07343); experiment: qHTS Assay for Inhibitors of PDE-IV (AID 607; active means well fitted activation curve with a large enough effect in the main read-out, with a control signal flat, not every such curve was filed as active; further: % of control where 0% means no effect); conditions: HEK293 ACTOne CNG channel cells, membrane potential fluorescence; series mostly up to 22.9 µM
How it was run: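 ACTOne HEK293 cells carry a modified cAMP-gated CNG channel and express endogenous PDE4; plated 1000 cells/well, compounds up to 22.9 uM final. Membrane-potential dye fluorescence (ex 535/em 590) was read; parental cells received 10 uM forskolin + 100 uM RO 20-1724.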

[9] = qHTS Assay for Lipid Storage Modulators (AID 1519; calls by dose curve); conditions: Drosophila S3 cells, BODIPY lipid droplet/cell ratio, laser cytometry, cells loaded with oleic acid
How it was run: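 Cells seeded at 5,000 per well were treated with compounds over a concentration series and loaded with oleic acid (400 uM, as added). Lipid droplet fluorescence (488 nm excitation, 500-530 nm channel) was read by laser-scanning cytometry and normalized to 20 uM Triacsin C.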

[10] = target: Dual specificity protein kinase CLK4 (Homo sapiens) (UniProt Q9HAZ1); experiment: qHTS Assay for Inhibitors of CDC-like Kinase 4 (ADP-FP Assay) (AID 1795); conditions: Transcreener ADP fluorescence polarization; series mostly up to 50 µM;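 further: recombinant human CLK4 phosphorylating RS repeat peptide at 1 µM ATP; on the % scale 0 is the no-effect control and ±100 the full control effect; nearly all actives have a fitted effect of over 60% in size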
How it was run: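 Clk4 6.25 nM; RS peptide 100 uM; ATP 1 uM; 25 mM Tris pH 7.5, 10 mM MgCl2; 1 h reaction. ADP detected via antibody/orange tracer FP displacement; TG003 positive control.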

[11] = target: Ubiquitin carboxyl-terminal hydrolase 1 (Homo sapiens) (UniProt O94782); experiment: Inhibitors of USP1/UAF1: Pilot qHTS (AID 504865); conditions: purified USP1/UAF1, Ub-rhodamine cleavage fluorescence; series mostly up to 54.9 µM; further: nearly all actives have a fitted effect of over 35% in size; further: potency means the concentration at half of the fitted maximal effect
How it was run: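 In 50mM HEPES pH 7.8 containing 0.5mM EDTA, 1mM TCEP, 0.1 mg/ml BSA and 0.01% Tween-20, 1nM USP1/UAF1 is exposed to compound for 15 min, then Ub-Rho (150nM final) is added and fluorescence is read over time.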

[12] = target: Cytochrome P450 3A4 (Homo sapiens) (UniProt P08684); experiment: qHTS Assay for Inhibitors and Substrates of Cytochrome P450 3A4 (AID 884); conditions: recombinant CYP3A4, Luciferin-PPXE luminescence; series mostly up to 57.1 µM; further: nearly all actives have a fitted effect of over 50% in size; further: potency means the concentration at half of the fitted maximal effect
How it was run: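 20 nM human CYP3A4 with 25 uM Luciferin-PPXE (at KM) in 200 mM KPO4, preincubated 10 min with compound; NADPH regeneration started a 60 min RT reaction. Luciferin detected by luminescence, normalized to 57 uM ketoconazole as full inhibition.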

[13] = Confirmation and Secondary Assay for Modulators of Hemoglobin Beta Chain Splicing at IVS2 654 locus (AID 910); conditions: HeLa EGFP-654 splicing reporter, GFP fluorescence, 48 h; series mostly up to 38.3 µM;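 further: HeLa cells stably carrying EGFP split by mutant beta-globin IVS2-654 intron; % of control where 0% means no effect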
How it was run: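 HeLa cells stably expressing EGFP interrupted by β-globin IVS2-654 intron, seeded overnight in Opti-MEM/2% FCS, then treated 2 days at 37 °C. Restored splicing read as total peak GFP intensity per well by laser scanning cytometry (488 nm excitation, 500–520 nm emission); 500 nM antisense PNA as control.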

[14] = Confirmation and Secondary Assay for Modulators of Hemoglobin Beta Chain Splicing at IVS2 705 locus (AID 930); conditions: HeLa EGFP-705 splicing reporter, GFP fluorescence, 48 h; series mostly up to 38.3 µM;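 further: HeLa cells stably expressing the EGFP-705 splicing reporter; GFP fluorescence per well restored by corrected splicing of the IVS2-705 intron in EGFP; % of control where 0% means no effect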
How it was run: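 First, HeLa EGFP-705 cells are seeded at 500/well in Optimem with 2% FCS and left overnight. Next, compound or DMSO is added for 2 days. Finally wells are laser-scanned and total peak GFP intensity scored.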

[15] = target: Cytochrome P450 1A2 (Homo sapiens) (UniProt P05177); experiment: p450-cyp1a2 (AID 410; calls by dose curve; further: potency means the concentration at half of the fitted maximal effect;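 on activity change, negative = inhibition: -100% = full effect of reference inhibitor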); conditions: recombinant CYP1A2, luciferin-ME demethylation, luminescence; series mostly up to 57 µM
How it was run: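 Luminescent readout of luciferin formed from Luciferin-ME by human CYP1A2; data normalized against complete inhibition by 57 uM furafylline. Enzyme 20nM, substrate 100uM at Km, 100mM KPO4 buffer, 60 min reaction at room temperature.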

[16] = target: Cytochrome P450 3A4 (Homo sapiens) (UniProt P08684); experiment: qHTS Assay for Activators of Cytochrome P450 3A4 (AID 885); conditions: recombinant CYP3A4, Luciferin-PPXE luminescence, 60 min; series mostly up to 57.1 µM; further: nearly all actives have a fitted effect of over 65% in size
How it was run: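 20nM CYP3A4 + 25uM Luciferin-PPXE (=KM), 200mM KPO4; cpd 10 min RT; NADPH regen, 60 min RT; stop w/ detection buffer, 20 min; luminescence. Normalized to 57 uM ketoconazole.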

[17] = measured here: cell count channel max response
[18] = measured here: lipid channel max response

Sequence of Cytochrome P450 3A4 (Homo sapiens) (P08684 whole entry, looked up): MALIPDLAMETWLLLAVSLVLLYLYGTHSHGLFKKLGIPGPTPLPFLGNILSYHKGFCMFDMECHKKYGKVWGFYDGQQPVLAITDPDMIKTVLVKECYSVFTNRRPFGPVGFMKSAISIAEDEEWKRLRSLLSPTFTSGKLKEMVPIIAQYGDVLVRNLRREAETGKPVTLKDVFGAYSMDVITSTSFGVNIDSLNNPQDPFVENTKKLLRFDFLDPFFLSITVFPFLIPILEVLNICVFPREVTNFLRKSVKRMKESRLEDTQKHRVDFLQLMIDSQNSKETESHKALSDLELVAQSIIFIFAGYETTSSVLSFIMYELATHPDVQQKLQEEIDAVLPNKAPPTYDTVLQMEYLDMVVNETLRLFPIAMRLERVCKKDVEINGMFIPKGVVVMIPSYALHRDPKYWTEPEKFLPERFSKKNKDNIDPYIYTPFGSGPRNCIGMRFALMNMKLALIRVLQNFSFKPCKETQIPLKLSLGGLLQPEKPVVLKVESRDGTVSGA
Sequence of Ubiquitin carboxyl-terminal hydrolase 1 (Homo sapiens) (O94782 whole entry, looked up): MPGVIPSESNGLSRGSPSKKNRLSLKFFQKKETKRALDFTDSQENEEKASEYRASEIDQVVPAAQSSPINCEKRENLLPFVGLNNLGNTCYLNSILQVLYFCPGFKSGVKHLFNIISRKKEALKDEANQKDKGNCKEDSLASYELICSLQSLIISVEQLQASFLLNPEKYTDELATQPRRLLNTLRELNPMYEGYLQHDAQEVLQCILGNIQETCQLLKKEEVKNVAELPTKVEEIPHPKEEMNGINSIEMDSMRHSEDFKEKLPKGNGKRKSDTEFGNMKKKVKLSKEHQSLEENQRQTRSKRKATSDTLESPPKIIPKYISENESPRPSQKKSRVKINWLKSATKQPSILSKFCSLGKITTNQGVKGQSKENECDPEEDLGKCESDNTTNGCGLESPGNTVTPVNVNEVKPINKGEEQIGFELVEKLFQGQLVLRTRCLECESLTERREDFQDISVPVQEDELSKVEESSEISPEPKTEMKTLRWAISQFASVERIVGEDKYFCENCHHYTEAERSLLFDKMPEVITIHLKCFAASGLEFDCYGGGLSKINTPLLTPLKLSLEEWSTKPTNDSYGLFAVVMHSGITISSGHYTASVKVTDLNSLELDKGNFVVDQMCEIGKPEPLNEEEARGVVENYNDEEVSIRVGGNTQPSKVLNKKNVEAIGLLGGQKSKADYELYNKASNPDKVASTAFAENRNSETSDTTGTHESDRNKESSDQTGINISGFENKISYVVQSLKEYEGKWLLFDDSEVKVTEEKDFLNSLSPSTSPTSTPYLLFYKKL
Sequence of 3',5'-cyclic-AMP phosphodiesterase 4B (Homo sapiens) (Q07343 whole entry, looked up): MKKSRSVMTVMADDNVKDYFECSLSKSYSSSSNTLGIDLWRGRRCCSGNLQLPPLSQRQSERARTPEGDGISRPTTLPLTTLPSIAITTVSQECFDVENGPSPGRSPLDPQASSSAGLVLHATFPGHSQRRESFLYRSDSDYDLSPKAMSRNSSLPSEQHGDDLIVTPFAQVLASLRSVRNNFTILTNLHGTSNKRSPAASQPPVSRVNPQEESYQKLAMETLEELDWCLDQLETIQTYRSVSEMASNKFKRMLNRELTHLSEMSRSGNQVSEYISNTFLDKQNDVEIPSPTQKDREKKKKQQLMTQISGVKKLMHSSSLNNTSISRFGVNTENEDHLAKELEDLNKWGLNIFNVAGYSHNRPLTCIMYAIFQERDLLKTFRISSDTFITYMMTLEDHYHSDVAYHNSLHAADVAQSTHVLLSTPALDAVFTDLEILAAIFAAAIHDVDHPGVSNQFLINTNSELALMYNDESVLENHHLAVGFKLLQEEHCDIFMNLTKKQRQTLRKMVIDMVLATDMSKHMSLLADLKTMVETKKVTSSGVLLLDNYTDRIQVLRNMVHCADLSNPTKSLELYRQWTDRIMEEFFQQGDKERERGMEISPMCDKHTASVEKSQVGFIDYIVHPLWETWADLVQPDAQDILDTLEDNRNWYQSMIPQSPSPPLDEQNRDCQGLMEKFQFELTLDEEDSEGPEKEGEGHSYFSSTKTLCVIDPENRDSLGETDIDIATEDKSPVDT
Sequence of Glucocorticoid receptor (Homo sapiens) (P04150 whole entry, looked up, the tested form may be a part): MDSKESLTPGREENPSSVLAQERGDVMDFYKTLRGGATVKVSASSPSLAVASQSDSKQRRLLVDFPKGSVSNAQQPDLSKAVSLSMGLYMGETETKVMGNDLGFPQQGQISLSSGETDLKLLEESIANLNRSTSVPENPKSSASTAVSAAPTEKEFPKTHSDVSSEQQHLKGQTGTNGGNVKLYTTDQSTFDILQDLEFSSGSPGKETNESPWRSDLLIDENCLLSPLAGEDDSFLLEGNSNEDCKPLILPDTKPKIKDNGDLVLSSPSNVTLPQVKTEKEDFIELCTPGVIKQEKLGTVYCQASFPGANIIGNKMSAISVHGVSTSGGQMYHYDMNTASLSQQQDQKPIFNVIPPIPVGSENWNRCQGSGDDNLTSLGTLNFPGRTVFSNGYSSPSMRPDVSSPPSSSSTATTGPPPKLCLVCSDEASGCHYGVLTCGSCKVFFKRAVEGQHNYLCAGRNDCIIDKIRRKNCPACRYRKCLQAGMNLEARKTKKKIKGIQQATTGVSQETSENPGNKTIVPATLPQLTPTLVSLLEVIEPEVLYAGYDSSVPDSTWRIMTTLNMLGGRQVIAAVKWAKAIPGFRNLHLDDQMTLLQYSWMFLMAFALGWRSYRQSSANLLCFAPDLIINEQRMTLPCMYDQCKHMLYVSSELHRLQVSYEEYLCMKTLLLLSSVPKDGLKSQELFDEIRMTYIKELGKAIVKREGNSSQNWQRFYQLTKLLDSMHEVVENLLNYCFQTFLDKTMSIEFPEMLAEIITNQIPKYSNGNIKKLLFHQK
Sequence of Lysosomal acid glucosylceramidase (Homo sapiens) (P04062 whole entry, looked up): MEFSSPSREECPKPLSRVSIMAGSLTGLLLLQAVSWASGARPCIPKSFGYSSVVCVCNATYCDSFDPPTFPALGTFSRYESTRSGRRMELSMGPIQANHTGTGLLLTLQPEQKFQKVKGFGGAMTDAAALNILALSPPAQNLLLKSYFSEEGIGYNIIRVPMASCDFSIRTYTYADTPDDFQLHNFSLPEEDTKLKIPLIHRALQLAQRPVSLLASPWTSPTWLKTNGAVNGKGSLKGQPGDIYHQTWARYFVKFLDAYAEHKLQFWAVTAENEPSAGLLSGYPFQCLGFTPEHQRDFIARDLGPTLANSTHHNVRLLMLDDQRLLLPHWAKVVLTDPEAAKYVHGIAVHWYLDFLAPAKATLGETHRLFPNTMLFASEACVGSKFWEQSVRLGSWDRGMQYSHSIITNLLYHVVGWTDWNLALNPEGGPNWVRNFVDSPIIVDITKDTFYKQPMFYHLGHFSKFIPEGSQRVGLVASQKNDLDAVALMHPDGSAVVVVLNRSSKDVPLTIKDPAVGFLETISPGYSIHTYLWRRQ
Sequence of Cytochrome P450 1A2 (Homo sapiens) (P05177 whole entry, looked up): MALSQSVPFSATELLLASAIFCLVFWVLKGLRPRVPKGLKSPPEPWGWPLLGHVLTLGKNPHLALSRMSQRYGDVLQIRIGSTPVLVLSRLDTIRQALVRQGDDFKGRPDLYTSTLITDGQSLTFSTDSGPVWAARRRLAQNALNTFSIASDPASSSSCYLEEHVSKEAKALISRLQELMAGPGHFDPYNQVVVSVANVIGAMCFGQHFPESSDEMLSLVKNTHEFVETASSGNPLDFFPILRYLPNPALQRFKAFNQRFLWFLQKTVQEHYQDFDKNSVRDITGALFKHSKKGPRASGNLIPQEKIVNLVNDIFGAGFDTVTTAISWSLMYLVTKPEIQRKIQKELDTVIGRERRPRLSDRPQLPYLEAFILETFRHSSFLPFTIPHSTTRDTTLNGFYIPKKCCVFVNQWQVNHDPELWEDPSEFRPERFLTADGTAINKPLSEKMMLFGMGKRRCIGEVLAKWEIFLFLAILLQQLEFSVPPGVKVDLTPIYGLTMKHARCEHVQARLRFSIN
Sequence of Dual specificity protein kinase CLK4 (Homo sapiens) (Q9HAZ1 whole entry, looked up): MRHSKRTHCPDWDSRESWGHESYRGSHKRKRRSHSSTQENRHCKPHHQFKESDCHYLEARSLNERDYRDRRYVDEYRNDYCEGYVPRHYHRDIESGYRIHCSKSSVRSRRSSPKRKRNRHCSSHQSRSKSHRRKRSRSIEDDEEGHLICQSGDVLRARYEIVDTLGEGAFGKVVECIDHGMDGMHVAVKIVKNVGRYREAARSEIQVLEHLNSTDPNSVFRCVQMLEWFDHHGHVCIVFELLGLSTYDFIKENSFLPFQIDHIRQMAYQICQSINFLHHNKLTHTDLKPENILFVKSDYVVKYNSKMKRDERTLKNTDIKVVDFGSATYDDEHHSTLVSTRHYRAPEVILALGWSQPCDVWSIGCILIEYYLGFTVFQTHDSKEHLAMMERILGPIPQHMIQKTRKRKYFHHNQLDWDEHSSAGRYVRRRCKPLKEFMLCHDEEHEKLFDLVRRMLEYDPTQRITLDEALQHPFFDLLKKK

COCCn1c(=O)c(C)nc2cnc(Nc3ccccc3)nc21
Potency [1]: > 11.4 µM (inactive) | activity change, negative = inhibition [2]: -18.1% (inactive) | activity change, negative = inhibition [3]: 15.1% (inactive) | activity, negative = inhibition [4]: 3.38% (inactive) | Potency [5]: > 9.22 µM (inactive) | Potency [6]: > 46 µM (inactive) | Potency [7]: inactive | Potency [8]: inactive | activity change, negative = inhibition ([9]; at 57.5 µM (top of the series)): -1.55% (inactive) | max response [9, 17]: -5.32% | max response [9, 18]: -10.4% | Potency [10]: inactive | Potency [11]: inactive

O=C(Cc1cccs1)NC1C(=O)N2C(C(=O)[O-])=C(C[n+]3ccccc3)CSC12 (stereo not given)
Potency [12]: inactive | Potency [13]: inactive | outcome [14]: inactive | activity change, negative = inhibition ([9]; at 57.5 µM (top of the series)): 7.61% (inactive) | max response [9, 17]: 18% | max response [9, 18]: 28.7% | Potency [11]: 79.4 µM (active)

Cc1cnc(CNc2ncnc3ccc(-c4ccccc4C(F)(F)F)cc23)cn1
Potency [1]: > 11.4 µM (inactive) | activity change, negative = inhibition [2]: 15.7% (inactive) | Potency [15]: 12.6 µM (active) | activity change, negative = inhibition [3]: -22.4% (inactive) | activity, negative = inhibition [4]: -29.2% (inactive) | Potency [5]: > 46 µM (inactive) | Potency [6]: > 46 µM (inactive) | Potency [7]: inactive | Potency [8]: inactive | Potency [12]: 2 µM (active) | Potency [16]: inactive | activity change, negative = inhibition ([9]; at 57.5 µM (top of the series)): 0.934% (inactive) | max response [9, 17]: 8.56% | max response [9, 18]: 7.96% | Potency [10]: inactive | Potency [11]: inactive

CC(C)N1CCN(c2ccc(OC[C@@H]3CO[C@@](Cn4cncn4)(c4ccc(Cl)cc4Cl)O3)cc2)CC1
activity change, negative = inhibition [2]: 0.955% [at 17.2 µM] (inactive) | Potency [15]: inactive | activity, negative = inhibition [4]: 1.27% [at 17.2 µM] (inactive) | Potency [7]: inactive | Potency [8]: inactive | Potency [12]: 1.58 µM (active) | Potency [16]: inactive | activity change, negative = inhibition ([9]; at 25.7 µM (top of the series)): -0.441% (inactive) | max response [9, 17]: -0.321% | max response [9, 18]: -3.7% | Potency [11]: inactive

C#C[C@]1(O)CCC2C3CCC4=C(CCC(=O)C4)C3CC[C@@]21C (stereo not given in full)
outcome [14]: inactive | activity change, negative = inhibition ([9]; at 57.5 µM (top of the series)): 7.93% (inactive) | max response [9, 17]: -6.89% | max response [9, 18]: 3.32% | Potency [11]: inactive

C=C[C@](C)(O)CCC=C(C)C
Potency [12]: inactive | Potency [13]: inactive | outcome [14]: inactive | activity change, negative = inhibition ([9]; at 57.5 µM (top of the series)): 3.04% (inactive) | max response [9, 17]: 15.3% | max response [9, 18]: 20.7% | Potency [11]: inactive

CN1C(CC(=O)c2ccccc2)CCCC1CC(O)c1ccccc1 (stereo not given)
Potency [12]: inactive | Potency [13]: inactive | outcome [14]: inactive | activity change, negative = inhibition ([9]; at 57.5 µM (top of the series)): -2.13% (inactive) | max response [9, 17]: 13% | max response [9, 18]: 12.2%

NC(Cc1c[nH]c2ccccc12)C(=O)O (stereo not given)
Potency [16]: inactive | Potency [13]: inactive | outcome [14]: inactive | activity change, negative = inhibition ([9]; at 57.5 µM (top of the series)): 9.94% (inactive) | max response [9, 17]: 25.9% | max response [9, 18]: 44.9%

COc1ncc2nc(-c3cccs3)c(=O)n(C)c2n1
Potency [1]: > 11.4 µM (inactive) | Potency [15]: 2 µM (active) | activity change, negative = inhibition [3]: 8.87% (inactive) | activity, negative = inhibition [4]: 20.2% (inactive) | Potency [5]: > 46 µM (inactive) | Potency [6]: > 46 µM (inactive) | Potency [7]: inactive | Potency [8]: inactive | Potency [16]: inactive | activity change, negative = inhibition ([9]; at 57.5 µM (top of the series)): 6% (inactive) | max response [9, 17]: 19.4% | max response [9, 18]: 24.1% | Potency [10]: inactive | Potency [11]: inactive

Reference: PubChem BioAssay (NCATS)
